NOD2-RIPK2 inh = blocks binding of human NOD2 to RIPK2; CHO BLA complementation NOD2-RIPK2, CCF4 ratio; inhibition, % at 4.98 µM; O43353; 360,000 tested, 0.38% active; in the data active = inhibition above about 21%;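 also: 0% = vehicle only and 100% = reference blocker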
CRFBP-R2 block = antagonists of CRF-binding protein/CRF-R2 receptor complex | HEK293 CRF-R2/CRF-BP, CRF-induced calcium fluorescence | inhibition, % at 11.8 µM | 350,000 tested, 0.59% active;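 active = inhibition of the ligand-induced calcium signal above about 50% at the single tested concentration, limit read from the data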
TLR4-MyD88 BLA = inhibitors of human TLR4-MyD88 binding; O00206+Q99836; HeLa CL3-4 TLR4/MyD88 BLA complementation, FRET ratio; inhibition, % at 8.4 µM; 200,000 tested, 0.18% active; AID 861; in the data active = inhibition above about 25%;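 also: 0% = vehicle and 100% = reference inhibitor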
HTR2A ag = activates the mouse 5-HT2A serotonin receptor; CHO-K1 mHTR2A beta-arrestin complementation, luminescence; percent of 30 µM serotonin response; P35363; activation, % at 7.6 µM; 360,000 tested, 0.66% active; AID 624169;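 active = activation above a run cutoff, the mean activation of all tested compounds plus 3 SD, cut at about 14% in these data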;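 also: 0% = plate median of compound wells and 100% = 30 µM serotonin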
Target sequence (P35363 whole entry, looked up): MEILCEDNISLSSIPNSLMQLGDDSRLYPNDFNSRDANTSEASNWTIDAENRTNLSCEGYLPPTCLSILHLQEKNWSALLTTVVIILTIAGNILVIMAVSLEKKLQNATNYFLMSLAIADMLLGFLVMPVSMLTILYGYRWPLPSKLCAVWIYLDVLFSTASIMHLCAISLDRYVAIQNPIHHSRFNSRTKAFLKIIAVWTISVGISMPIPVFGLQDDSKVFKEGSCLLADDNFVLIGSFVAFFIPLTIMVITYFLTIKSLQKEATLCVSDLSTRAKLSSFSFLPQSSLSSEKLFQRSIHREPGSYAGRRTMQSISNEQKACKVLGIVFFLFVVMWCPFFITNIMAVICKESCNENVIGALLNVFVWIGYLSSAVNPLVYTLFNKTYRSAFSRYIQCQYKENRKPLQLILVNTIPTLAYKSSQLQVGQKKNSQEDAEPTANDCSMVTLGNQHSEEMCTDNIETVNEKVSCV
ABHD5-PLIN5 inh = ABHD5-PLIN5 protein interaction inhibition. 360,000 tested, 0.78% active. inhibition, % at 4 µM. Q00G26+Q8WTS1. Split G. princeps luciferase complementation, luminescence, 4 h;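 active = inhibition above the mean inhibition across every tested compound plus 3 SD, cut at about 22% in these data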;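 also: 0% = DMSO only wells and the 100% control is not disclosed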
TLR9-MyD88 inh = blocks human TLR9 binding to MyD88 | inhibition, % at 4.98 µM | CHO BLA complementation TLR9-MyD88, CCF4 FRET ratio | Q9NR96+Q99836 | AID 504734 | 340,000 tested, 0.21% active;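 active = inhibition above the mean over all tested compounds plus 3 SD, cut at about 21% in these data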;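 also: 0% = DMSO only wells and 100% = clavulanate BLA inhibitor control wells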
TLR9-MyD88 cf = TLR9-MyD88 interaction inhibition, confirmation; shares compounds with TLR9-MyD88 inh; CHO TLR9/MyD88 BLA complementation, CCF4 FRET ratio; inhibition, % at 4.98 µM; 680 tested, 51% active; AID 540250;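 active = mean inhibition across three repeats above about 21% taken from the earlier screen, limit read from the data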;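 also: blue over green emission ratio reports constitutive TLR9 MyD88 association via BLA complementation; 0% = DMSO vehicle wells and 100% = clavulanate BLA inhibitor wells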
BLA counter-1 = beta-lactamase reporter inhibition, counter-screen artifact | 680 tested, 7% active | CHO-BLA cells, CCF4 FRET ratio, BLA reporter | inhibition, % at 4.98 µM | shares compounds with TLR9-MyD88 inh;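 active = mean inhibition above a 50% cutoff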;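 also: counterscreen of TLR9-MyD88 hits on CMV-driven BLA in CHO-K1 cells; 0% = DMSO alone and 100% = clavulanate blocking BLA; higher means less blue over green ratio so more BLA blockade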
TLR9 CHO tox = CHO cell toxicity counter-screen for TLR9-MyD88 inhibitors | 680 tested, 39% active | inhibition, % at 4.98 µM | shares compounds with TLR9-MyD88 inh | AID 588336 | TLR9-MyD88 CHO cells cytotoxicity, luminescence; in the data active = inhibition above about 11%
ABHD5 PLIN5 conf = ABHD5-PLIN5 interaction inhibition, confirmed; shares compounds with ABHD5-PLIN5 inh; biochemical ABHD5-PLIN5 interaction, luminescence; inhibition, % at 4 µM; 2,200 tested, 67% active; AID 651612; in the data active = inhibition above about 23%;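 also: 0% = DMSO vehicle wells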
HNF4 split-luc = counter-screen for ABHD5-PLIN5 inhibitors: HNF4 split-luciferase. shares compounds with ABHD5-PLIN5 inh. HNF4 dimerization, luminescence, biochemical. inhibition, % at 4 µM. 2,200 tested, 77% active;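 active = mean inhibition across replicate wells exceeding the computed hit threshold, cut at about 13% in these data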;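 also: light from luciferase halves that rejoin when HNF4 fusion proteins dimerize; 0% = DMSO only wells and the 100% control is not given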
NOD2 RIPK2 conf = NOD2-RIPK2 interaction inhibition confirmed | shares compounds with NOD2-RIPK2 inh | CHO cells, NOD2-RIPK2 BLA complementation, CCF4 FRET | inhibition, % at 4.98 µM | 1,200 tested, 70% active | AID 624370;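 active = mean inhibition across replicates above a set limit taken from the earlier primary screen, cut at about 21% in these data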;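 also: 0% = DMSO-only wells and the high end = clavulanate BLA-blocked wells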
BLA counter-2 = NOD2-RIPK2 counterscreen BLA reporter activity; inhibition, % at 4.98 µM; 1,200 tested, 57% active; CHO BLA reporter, CCF4 FRET ratio; shares compounds with NOD2-RIPK2 inh;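 active = mean inhibition above the low-control mean inhibition plus three low-control SD, cut at about 11% in these data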;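 also: 0% = DMSO only wells and 100% = clavulanate high control wells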
An asterisk follows results filed as active; · = not tested or not shown; + = active, no number. In the library only some 2.4% were active in any assay of this set; here they are far more common.

SMILES	NOD2-RIPK2 inh	CRFBP-R2 block	TLR4-MyD88 BLA	HTR2A ag	ABHD5-PLIN5 inh	TLR9-MyD88 inh	ABHD5 PLIN5 conf	HNF4 split-luc	others
Cc1ccc(N2C(=O)NC(=O)/C(=C\c3ccsc3)C2=O)cc1C	·	·	-0.3	·	·	·	·	·
Cc1cc(C)cc(N2C(=O)NC(=O)/C(=C\c3cccn3-c3ccccc3)C2=O)c1	15.3	-98.7	23.7	-2.2	25.3*	22.2*	58.0*	69.5*	TLR9-MyD88 cf=18.4;BLA counter-1=3.1;TLR9 CHO tox=9.4
Cc1ccccc1CN1Cc2cnnn2-c2ccccc2C1C#N (stereo not drawn)	18.8	-0.7	·	3.0	73.9*	-2.3	96.2*	96.4*
c1ccc(CN2COC3CCCCCC32)cc1 (stereo not drawn)	-6.6	·	·	1.9	-1.5	·	·	·
O=C1NC(=O)N(c2ccccc2)C(=O)/C1=C/c1coc2ccc(O)cc2c1=O	1.0	-2.1	·	0.8	36.8*	-4.9	90.4*	87.5*
COC(=O)C1=C(c2ccc(OCc3ccccc3)c(F)c2)C[C@@H]2CC[C@H]1N2C	1.3	10.1	·	-5.9	-6.3	-0.3	·	·
c1ccc(CCNCc2cccnc2)cc1	6.7	15.6	·	4.7	5.3	2.5	·	·
O=C(NC1CCCCC1)Oc1cc2oc(=O)sc2cc1Cl	0.0	-19.5	·	2.2	69.0*	1.6	-38.8	13.9*
COC(=O)C1=C(c2cccc3c2S(=O)(=O)c2ccccc2-3)C[C@@H]2CC[C@H]1N2C(=O)N1CCc2cc(OC)c(OC)cc2C1	8.3	16.8	·	-2.7	8.1	-7.3	·	·
O=C1NC(=O)N(c2ccc(Cl)cc2)C(=O)/C1=C/c1coc2ccc(O)cc2c1=O	-2.8	-2.0	·	3.1	25.1*	-2.2	86.6*	80.6*
N#CC(=C(O)c1ccc(S(=O)(=O)N(CCCl)CCCl)cc1)c1nc2ccccc2[nH]1	-9.4	20.1	·	3.8	4.3	-13.6	·	·
C[C@@H]1CN([C@H](C)CO)C(=O)CCCn2cc(nn2)CO[C@H]1CN(C)C(=O)Oc1ccc2ccccc2c1	-3.9	12.3	·	-0.4	1.4	-3.0	·	·
Oc1ccccc1/C=N/NP(=S)(c1ccccc1)c1ccccc1	-0.7	1.6	-21.2	-0.4	-5.0	4.8	·	·
Cc1ccc(N2C(=O)NC(=O)/C(=C/c3cnc(-c4ccccc4)nc3)C2=O)cc1C	-1.3	-18.8	-5.5	2.2	33.2*	-4.5	86.8*	73.4*
Nc1cc(Cl)c2nonc2c1[N+](=O)[O-]	73.6*	58.0*	16.2	5.4	19.5	52.2*	·	·	TLR9-MyD88 cf=47.9*;BLA counter-1=35.9;TLR9 CHO tox=97.2*;NOD2 RIPK2 conf=75.6*;BLA counter-2=21.4*
c1ccc2c(c1)CSc1ccccc1C2C1=NCCN1 (stereo not drawn)	1.9	7.3	-5.2	-1.7	6.9	-3.8	·	·
Cc1cc(-c2cc(C)c(N)c(C)c2)cc(C)c1N	9.7	4.2	·	-3.1	-1.4	-7.9	·	·
c1cc2c(cc1NC1=NCCO1)CCCC2	15.5	-6.4	·	9.6	0.2	6.7	·	·
O=C1NC(=O)N(c2ccccc2)C(=O)/C1=C\c1ccccc1[N+](=O)[O-]	4.4	2.2	·	-0.7	24.1*	-7.5	78.2*	80.0*
C[CH2][Hg][S]c1ccccc1C(=O)O	+	-45.5	·	11.1	28.4*	52.0*	49.4*	83.2*	TLR9-MyD88 cf=47.7*;BLA counter-1=5.1;TLR9 CHO tox=97.4*;NOD2 RIPK2 conf=+;BLA counter-2=6.0
O=C1c2ccccc2-n2nnc(-c3ccccc3)c2C2c3ccccc3CCN12 (stereo not drawn)	-13.3	·	·	6.2	1.9	·	·	·
CC1=NCCc2c1[nH]c1cc(O)ccc21	54.2*	-209.2	·	-0.1	5.5	32.1*	·	·	TLR9-MyD88 cf=26.1*;BLA counter-1=26.2;TLR9 CHO tox=-6.5;NOD2 RIPK2 conf=49.5*;BLA counter-2=51.2*
Cc1ccccc1-n1c(O)c(C(c2ccncc2)c2c(O)n(-c3ccccc3C)c(=O)[nH]c2=O)c(=O)[nH]c1=O	-4.1	-3.4	·	-0.5	26.5*	-0.3	55.4*	65.5*
COC1C(C)OC(OC2CC(C)(O)Cc3cc4c(c(O)c32)C(=O)c2c(O)cc3c(c2C4=O)OC2OC3(C)C(O)C(N(C)C)C2O)C(OC)C1(C)OC (stereo not drawn)	1.1	-202.1	·	-2.7	2.0	-11.1	·	·
CCOC(=O)c1cncn1[C@@H](C)c1ccccc1	-18.6	-10.0	·	-0.2	10.7	-1.9	·	·
SMILES	NOD2-RIPK2 inh	CRFBP-R2 block	TLR4-MyD88 BLA	HTR2A ag	ABHD5-PLIN5 inh	TLR9-MyD88 inh	ABHD5 PLIN5 conf	HNF4 split-luc	others
O=C1CC(c2cccnc2)=NN1c1ccc(Cl)cc1Cl	7.9	-10.3	0.7	2.1	23.5*	-5.3	0.0	-0.1
Cc1cc(C)c2c(ccc3cccc[n+]32)c1	-17.6	4.1	·	-0.1	1.6	·	·	·
S=P(Nn1cnnc1)(c1ccccc1)c1ccccc1	-9.2	9.0	-3.7	1.7	29.8*	-4.0	2.8	2.5
CN(C)c1ccc(/C=C/c2cc[n+](C)c3ccccc23)cc1	-12.3	12.5	0.7	-11.8	22.6*	-3.3	30.9*	30.4*
Cc1cc(/C=C2\C(=O)NC(=O)N(c3ccc(Cl)cc3)C2=O)c(C)n1-c1cccc(C(=O)O)c1	-1.0	9.2	·	1.4	12.5	-0.9	·	·
COc1cccc(CNCCc2ccc(F)cc2)c1	4.4	-5.9	·	8.2	0.0	-8.3	·	·
Cn1c(O)c(/C=N/c2ncccn2)c(=O)n(C)c1=O	-5.4	16.8	-6.7	-1.4	40.0*	1.3	8.1	23.1*
OC12ONC(c3ccccn3)C1N1CCC2CC1 (stereo not drawn)	8.9	21.2	14.7	-0.5	51.8*	6.5	2.3	25.0*
O=C1NC(=O)N(c2ccc3c(c2)OCO3)C(=O)/C1=C\c1ccc(-c2ccccc2C(=O)O)o1	4.9	8.6	·	-1.4	29.9*	5.5	77.7*	89.2*

Assay outcomes: PubChem, several laboratories
